# Tb PYK inh: qHTS of Trypanosoma Brucei Inhibitors; Potency, µM (doses to about 76.8 µM), for inactives: at the highest dose activity, negative = inhibition, hits mostly inhibitors; pyruvate kinase (Trypanosoma brucei), Q57TT1; AID 624173, 2012; 410,000 tested, 0.12% active; TbPYK enzyme, Kinase-Glo Plus ATP luminescence, 45 min; further: potency means the concentration at half of the fitted maximal effect; on the % scale 0 is the no-effect control and ±100 the full control effect; nearly all actives have a fitted effect of over 50% in size
#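 In this concentration-response screen, enzyme-free wells defined baseline while DMSO plates tracked drift. Each reaction combined TbPYK, substrate, compound and 130 uM ADP for 45 min at room temperature. Kinase-Glo Plus luminescence gave the signal.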
# Cycloheximide cs: Cycloheximide Counterscreen for Small Molecule Inhibitors of Shiga Toxin | cell reporter, cycloheximide protein synthesis inhibition counterscreen | max response, % | AID 2314, 2010 | 300,000 tested, 12% active; in the data active means max response mostly above about 13%, no sharp cut-off; inactive means mostly below about 14%; further: read at 38.3 µM for the half of the compounds with a filed dose; 0% is about no effect
# FBPA Giardia inh: qHTS Assay for Inhibitors of Fructose-1,6-bisphosphate Aldolase from Giardia Lamblia. A8B2U2. purified Giardia FBPA. Potency, µM (series often up to 59.6 µM), for inactives: at the top dose activity, negative = inhibition, hits mostly inhibitors. 290,000 tested, 0.71% active; further: potency means the concentration at half of the fitted maximal effect; on the % scale 0 is the no-effect control and ±100 the full control effect; nearly all actives have a fitted effect of over 55% in size
# Target sequence (A8B2U2 whole entry, looked up): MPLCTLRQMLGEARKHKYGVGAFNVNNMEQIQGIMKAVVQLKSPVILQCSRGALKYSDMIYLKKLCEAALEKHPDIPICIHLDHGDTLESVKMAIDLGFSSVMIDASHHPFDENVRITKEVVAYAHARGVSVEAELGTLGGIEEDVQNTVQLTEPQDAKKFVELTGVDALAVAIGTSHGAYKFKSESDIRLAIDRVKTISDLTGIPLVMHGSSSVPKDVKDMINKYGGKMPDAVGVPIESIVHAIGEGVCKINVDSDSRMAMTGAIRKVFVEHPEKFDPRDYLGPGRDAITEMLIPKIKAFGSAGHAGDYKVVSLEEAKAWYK
#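 40 nM FBPA preincubated 10 min at RT with compound (up to 57.5 uM final), then substrate plus GAPDH/TPI/NAD/arsenate coupling and diaphorase/resazurin added. Fluorescence read after 20 min at RT, 525/598 nm.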
# LmPK inhibitor: qHTS Assay for Inhibitors of Leishmania Mexicana Pyruvate Kinase (LmPK); Potency, µM (series often up to 57.5 µM), for the others: top-dose activity change, negative = inhibition, most hits filed as inhibitors; purified LmPK, Kinase-Glo ATP luminescence, 1 h; 290,000 tested, 0.37% active; AID 1721, 2009; Q27686; further: potency means the concentration at half of the fitted maximal effect; on the % scale 0 is the no-effect control and ±100 the full control effect
#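 Purified LmPK (0.1 nM) converted ADP (0.1 mM) to ATP with PEP (0.5 mM) in imidazole buffer pH 7.2 with KCl and MgCl2, 1 h at room temperature. ATP was read by Kinase-Glo luminescence; data normalized to uninhibited and no-enzyme controls.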
# Shiga toxin inh: A qHTS for Small Molecule Inhibitors of Shiga Toxin. Vero cells, Shiga toxin protein synthesis inhibition reporter. inhibition, % at 38.7 µM. 290,000 tested, 9.2% active; in the data active means inhibition mostly above about 28%, no sharp cut-off; inactive means mostly below about 43%; further: 0% is about no effect
# Sm TGR inh: qHTS Assay for the Inhibitors of Schistosoma Mansoni Peroxiredoxins. Schistosoma mansoni thioredoxin glutathione reductase (TGR), Q962Y6. purified TGR, DTNB reduction, TNB absorbance 405 nm. Potency, µM (top dose mostly 114 µM), for inactives: top-dose activity change, negative = inhibition, actives largely listed as inhibitors. 360,000 tested, 3% active; further: potency means the concentration at half of the fitted maximal effect; on the % scale 0 is the no-effect control and ±100 the full control effect; nearly all actives have a fitted effect of over 60% in size
#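 First, TGR (20 nM dispensed) and NADPH were mixed with compound. Second, a 15 min room-temperature incubation followed. Third, further NADPH and then DTNB were added to start the reaction. Finally, TNB absorbance was monitored kinetically.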
# * marks the source's active call; other numbers are inactive results; ? = inconclusive; · = no result shown; [ ] = dose if it differs, or a comment. This is one part of a sample in which hits are shown more often than they occur. Unless noted, the call rests on the fitted dose curve; in most records, active means well fitted curve in the direction sought with a large enough effect; inconclusive means small, poorly fitted or top-dose-only effect, or another doubt; inactive means no such curve, though single readings can be large; an effect the other way counts as inactive or inconclusive.
SMILES,Tb PYK inh,Cycloheximide cs,FBPA Giardia inh,LmPK inhibitor,Shiga toxin inh,Sm TGR inh
O=C(NCC1CC1)Nc1ccc(Cl)cc1,5%,32*,9%,-5%,70*,19%
NC1(C#Cc2ccc3oc(=O)c(-n4cc(-c5ccsc5)nn4)cc3c2)CCCCC1,2%,·,·,·,·,56µM*
COc1ccc(-c2cc(=O)c3c(O)cc(O)cc3o2)cc1,0%,·,5%,·,·,-2%
CC(C)(C)C1CCc2c(sc(NC(=O)c3ccco3)c2C(N)=O)C1 (stereo unspecified),-2%,15*,5%,2%,24,?
C=C1C[C@@H]2C[C@@H]2CN(S(=O)(=O)c2ccc(C)cc2)[C@@H]1c1ccco1,-4%,·,·,·,·,·
CCC[C@]1(CCc2ccccc2)CC(O)=C([C@H](CC)c2cccc(NS(=O)(=O)c3ccc(C(F)(F)F)cn3)c2)C(=O)O1,4%,·,·,·,·,·
COc1ccc(-n2ncc3c2ncn2nc(-c4ccc(OC)c(OC)c4)nc32)cc1,-6%,·,·,·,·,11%
CCc1ccc2oc(-c3ccc(OC)cc3)cc(=Nc3cccc(C(=O)O)c3)c2c1,-12%,58*,2%,-3%,137*,-5%
C=CCSc1nc2c(cc1C#N)CCC2,10%,16*,16%,1%,28,-11%
CN(CCC1CCOCC1)C(=O)CC1C(=O)NCCN1Cc1ccoc1 (stereo unspecified),0%,-3,0%,-2%,-4,?
CCNC(=O)c1cc2ccccc2o1,8%,-4,2%,-1%,-10,-4%
COc1ccc(OC)c(S(=O)(=O)N2Cc3ccccc3CC2C(=O)Nc2ccc(C)cc2C)c1 (stereo unspecified),1%,·,·,·,·,1%
O=C(CSc1nnc(Cc2ccccc2)c(=O)[nH]1)Nc1ccccc1,-9%,·,·,·,·,6%
CC1CCCCC12NC(=O)N(CC(=O)OCc1cccc(F)c1)C2=O (stereo unspecified),2%,·,·,·,·,-15%
O=C(c1ccncc1)N1CCC2(CCCN(c3ccccn3)C2)CC1,-8%,·,-5%,·,·,·
CC(C)c1ccc(N(CC(=O)NCc2ccco2)C(=O)CCC(=O)Nc2ccccn2)cc1,-18%,11*,-3%,5%,51*,-23%
COc1cc(/C=C2\C(=N)N3N=C(N4CCOCC4)SC3=NC2=O)ccc1OC(=O)c1ccccc1,3%,4,8%,0%,5,1%
O=c1c2cnn(-c3ccccc3)c2ncn1CCc1ccccc1,4%,23*,4%,1%,49*,3%
C=C(C)C1Cc2cc3ccc(=O)oc3cc2O1 (stereo unspecified),5%,16*,6%,1%,27,0%
O=C(CSc1ncnc2c1oc1ccccc12)c1cccs1,-5%,23*,0%,2%,42*,0%
Cc1c(Cl)c(-c2n[nH]c(=S)n2-c2ccccc2)nn1C,2.8µM*,-5,-8%,-12%,-6,1%
Cn1cccc1/C=N/N1CCN(c2ccccc2)CC1,-14%,41*,?,0%,130*,45µM*
Cc1csc(NC(=O)c2ccc3c(=O)n4c(nc3c2)CCCCC4)n1,1%,27*,-3%,-6%,63*,-3%
CCC1=NN2C(=N)/C(=C/c3ccc(OS(=O)(=O)c4ccccc4)cc3)C(=O)N=C2S1,4%,12,-1%,-5%,18,-4%
Cc1sc2ncnc(N3CCC(C(=O)Nc4cc(C(F)(F)F)ccc4OCC(F)(F)F)CC3)c2c1C,1%,·,·,·,·,·
SMILES,Tb PYK inh,Cycloheximide cs,FBPA Giardia inh,LmPK inhibitor,Shiga toxin inh,Sm TGR inh
COc1cccc(CNC(=O)C2CCN(Cc3cc4ccccc4n3Cc3ccccc3)CC2)c1OC,3%,·,·,·,·,5%
COc1ccc(NC(=O)c2cc3ccccc3[nH]2)cc1,-5%,40*,-1%,-5%,64*,4%
Cn1nc(C(=O)OCC(=O)c2ccccc2)c2ccccc2c1=O,-8%,·,·,·,·,·
NC(=O)c1c(NC(=O)c2ccc(N3C(=O)CCC3=O)cc2)sc2c1CCCC2,-2%,·,·,·,·,?
COc1cc(NC(=O)c2ccc(C(=O)Nc3cc(OC)c(Cl)cc3OC)cc2)c(OC)cc1Cl,2%,·,·,·,·,1%
O=C(Nc1nc(-c2cccs2)cs1)C1=COCCO1,-31%,40*,-5%,?,68*,-16%
COc1cc(-c2nc(-c3ccc(NC(=O)c4ccc(Br)o4)cc3)no2)cc(OC)c1OC,1%,36*,-11%,-13%,49,2%
CN(C)C(=O)c1cc(C(=O)c2ccccc2F)c[nH]1,2%,1,-5%,5%,21,4%
CCOc1nc(NC(=O)NS(=O)(=O)Oc2ccccc2)nc(-c2ccccc2)n1,-2%,·,·,·,·,-6%
COc1ccc(C2=Nn3c(nnc3-c3ccccc3OC)SC2)cc1,·,-12,·,·,-2,·
N#Cc1nc(-c2ccco2)oc1NCc1cccnc1,-10%,-4,1%,-1%,9,89µM*
CCOC(=O)N1CCN(c2ncnc3c2cnn3-c2ccc(Cl)cc2)CC1,·,20*,3%,4%,-19,3%
Clc1ccccc1-c1nnc2sc(-c3ccc4c(c3)OCO4)nn12,?,19*,12%,3%,40*,1%
O=C1NC(=S)NC(=O)C1=Cc1c(Cl)cccc1Cl,-19%,·,·,·,·,·
OCC1OC(n2cnc3c(N4CCCCC4)ncnc32)C(O)C1O (stereo unspecified),-2%,·,·,·,·,·
CC(=N\NC(=O)c1ccccc1)/C(=N/O)C(=O)Nc1ccccc1,1%,-2,-8%,-5%,23,2%
COC(=O)c1ccccc1NC(=O)c1nc(-c2ccc(C)cc2)n2c1CCCCC2,4%,·,·,·,·,-4%
O=C(NCC1COc2ccccc2O1)c1ccc(Cl)cc1 (stereo unspecified),-15%,16*,-1%,-1%,39,-18%
COc1ccc(C2=NN(S(C)(=O)=O)C(c3cccs3)C2)cc1OC (stereo unspecified),0%,44*,-2%,-9%,66*,-28%
O=c1[nH]c(=S)[nH]c2c1C(c1ccc(F)cc1)OC(CCc1ccccc1)C2 (stereo unspecified),-5%,·,·,·,·,·
O=c1/c(=C/c2ccco2)sc2n1CN(c1cccc(Br)c1)CN=2,-4%,9,11%,7%,31,25µM*
Cc1cc(C2=NNC(=NCCc3ccccc3)SC2)c(C)n1-c1c(C)n(C)n(-c2ccccc2)c1=O,-7%,-4,-3%,4%,14,-29%
